Compound activity: PubChem BioAssay, National Center for Advancing Translational Sciences (NCATS)
An excerpt weighted towards active compounds, which were near 12% of everything screened.
Cycloheximide cs: counter-screen for Shiga toxin inhibitors: cycloheximide protein synthesis inhibition; max response, %; hit rate 12% among 300,000; cell reporter, cycloheximide protein synthesis inhibition counterscreen; AID 2314; in the data active = max response mostly above about 13%, no sharp cut-off; inactive = mostly below about 14%; also: read at 38.3 µM for the half of the compounds with a filed dose; 0% is about no effect
Sm TGR block: inhibitors of Schistosoma mansoni thioredoxin glutathione reductase; Q962Y6; purified TGR, DTNB reduction, TNB absorbance 405 nm; Potency, µM (titrated, usually from 114 µM), without a hit: at the highest dose activity change, negative = inhibition, actives largely listed as inhibitors; hit rate 3% among 360,000; active = well fitted inhibition curve with a large enough effect; inconclusive = small, poorly fitted or top-dose-only effect; inactive = no such curve, though single readings can be large or run the other way; also: potency is read from the fitted curve at half-maximal effect; % is scaled to controls: 0 for no effect and ±100 for the full control effect; nearly all actives have a fitted effect of over 60% in size
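First, TGR (20 nM dispensed) and NADPH were mixed with compound. Second, a 15 min room-temperature incubation followed. Third, further NADPH and then DTNB were added to start the reaction. Finally, TNB absorbance was monitored kinetically.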
FMDV antiviral: antivirals against foot and mouth disease virus. Potency, µM (doses to about 57.9 µM), for the others: top-dose activity change, negative = inhibition, most hits filed as inhibitors. hit rate 1.2% among 410,000. FMDV antiviral cell-based qHTS; calls by dose curve; tested in HEK293T cells; also: read-out not given here; potency is read from the fitted curve at half-maximal effect; % is scaled to controls: 0 for no effect and ±100 for the full control effect; nearly all actives have a fitted effect of over 45% in size
Shiga inhibitor: inhibitors of Shiga toxin in Vero cells; AID 2315; hit rate 9.2% among 290,000; inhibition, % at 38.7 µM; Vero cells, Shiga toxin protein synthesis inhibition reporter; in the data active = inhibition mostly above about 28%, no sharp cut-off; inactive = mostly below about 43%; also: 0% is about no effect
Active calls of the source: *; ? = inconclusive; . = no result shown; + = active, no number.

SMILES	Cycloheximide cs	Sm TGR block	FMDV antiviral	Shiga inhibitor
O=S(=O)(c1ccc(Br)cc1)N1CCCc2ccccc21	11.6*	-1.0%	-16.4%	-6.8
Cc1cc(O)c(C(=O)Nc2cccc(Cl)c2)c(=O)n1C	32.6	0.8%	22.2%	46.6*
CCOc1ccc(C(=O)c2cn(CC(=O)Nc3cccc(OC)c3)c3cc4c(cc3c2=O)OCCO4)cc1	.	0.2%	-14.7%	.
CCCSc1ncc(Cl)c(C(=O)Nc2sc3c(c2C(=O)OC)CCCC3)n1	.	3.6%	-6.3%	.
O=C(CNC(=O)c1ccccc1F)N/N=C/c1cccs1	30.0*	-10.7%	50.2%	53.2*
COc1ccc(C(=O)Nc2ccc(C3(C#N)CCCC3)cc2)cc1	10.3	5.4%	16.4%	-9.7
COC(=O)c1ccc(N2C(=O)CC(Sc3n[nH]c(C)n3)C2=O)cc1 (stereo not given)	-2.1	1.41µM*	0.0%	13.8
CN(C)S(=O)(=O)c1cccc(NC(=S)Nc2ccc3cn[nH]c3c2)c1	-1.3	?	-1.5%	-2.0
CSCC[C@H](NC(=O)c1ccc(NC[C@@H](N)CS)cc1-c1ccccc1)C(=O)O	-5.3	.	.	-9.2
CC1CCCCN1C(=O)c1cc(-c2ccc3c(c2)OCO3)on1 (stereo not given)	36.1*	-18.8%	9.2%	88.9*
C/C(=N\NC(=O)c1cccc(F)c1)c1cccc(NC(=O)c2ccc(F)cc2)c1	34.9*	2.1%	18.4%	26.4*
Cc1nn(C)c(C(=O)NC(=S)Nc2ccccc2Br)c1Cl	21.8*	-5.9%	24.2%	16.8
CCOc1cc(/C=C2/SC(=S)NC2=O)ccc1OC(=O)c1ccco1	12.1*	-8.2%	4.4%	43.8
CC(=O)c1cc(-c2ccc(F)cc2)n(CCC(=O)NC2CCCCC2)c1C	.	0.0%	0.0%	.
CCCc1nn(C)c(C(=O)Nc2cccc(Cl)c2)c1Cl	50.5*	-2.4%	-18.8%	66.5*
CCc1ccc(C(=O)NC(CCSC)C(=O)OC)cc1 (stereo not given)	17.1*	6.9%	35.6%	15.2
CC(/C=C/c1ccc(C)o1)=C\C(=O)O	-2.8	7.94µM*	-18.5%	-12.7
O=C(Nc1ccc(-c2nc3ccccc3s2)cc1)c1cc(-n2cnnc2)ccc1Cl	27.0*	7.5%	.	18.9
N#Cc1nc(-c2ccco2)oc1NCc1ccco1	6.9	-1.0%	3.1%	14.7
CN(C)c1cc[n+](CC(=O)N2c3ccccc3Sc3ccccc32)cc1	-0.9	.	-20.5%	-11.7
Cc1c(C(=O)NCc2ccc(N(C)C)cc2)oc2c1-c1nn(Cc3cccc(Cl)c3)cc1CC2	.	1.5%	-3.0%	.
CN(Cc1ccccc1)C(=O)c1ccc(CSc2nc3cccnc3n2Cc2ccccc2F)cc1	.	9.4%	?	.
Cc1cccc(N(C(=O)CCC(=O)Nc2cc(C)on2)C(C(=O)NC2CCCC2)c2ccc(C)o2)c1 (stereo not given)	26.0*	2.2%	31.5%	28.4*
O=C(Nc1ccc(F)c(Cl)c1)Nc1ccc(Cl)cn1	-1.0	.	11.5%	14.4
O=C(COC(=O)c1ccccn1)Nc1cc(Cl)ccc1Cl	2.0	-6.8%	-6.5%	-3.8
SMILES	Cycloheximide cs	Sm TGR block	FMDV antiviral	Shiga inhibitor
COc1cc(OC)c(NC(=O)Nc2ccc3c(c2)N(C)C(=O)c2ccccc2S3)cc1Cl	.	-20.4%	12.0%	.
CCOC(=O)C1CCC(CN(Cc2c(Cl)cccc2Cl)S(=O)(=O)c2ccc(F)cc2)CC1 (stereo not given)	.	6.5%	-11.0%	.
Cn1c(=O)c(Cc2ccccc2)c(O)c2ccccc21	-3.3	-21.8%	11.1%	-12.1
COc1ccc(NC(=O)Cn2ncc3c2-c2ccccc2OC3)cc1Cl	.	5.4%	-26.5%	.
O=C1CC(/C=C/c2ccccc2)=Nc2ccccc2N1	30.1*	-1.8%	60.3%	58.5*
Cc1cccc(C(=O)NNC(=O)c2ccco2)c1O	.	.	17.7%	.
COc1ccc2nc(NC(=O)c3cccs3)sc2c1	43.8*	-2.5%	-9.0%	77.4*
Cc1cccc(NC(=O)CSc2ncc(-c3ccc(Br)cc3)[nH]2)c1	.	4.0%	22.9%	.
O=C(Nc1ccccc1C(=O)Nc1ccc2c(c1)OCO2)c1ccco1	-1.5	-1.1%	-7.0%	-10.2
CCCCNC(=S)NNC(=O)c1sccc1C	9.5	0.9%	54.4%	-12.3
COc1ccc(CCC(=O)OCC(=O)Nc2ccccc2)cc1	20.4*	-1.2%	19.3%	68.5
O=C(N/N=C/c1ccc(O)cc1)c1ccncc1	9.8*	11.4%	10.4%	21.1
Cc1ccsc1C1Nc2ccccc2-c2nc3ccccc3n21 (stereo not given)	76.1*	-7.7%	14.6%	132.3*
CC(=O)N[C@@H](CSC(=O)[C@]1([C@@H](O)C(C)C)NC(=O)[C@H](C)[C@@H]1O)C(=O)O	84.7*	.	.	+
CCc1ccccc1NC(=O)c1oc(=O)c2ccccc2c1-c1ccccc1	.	9.7%	-24.5%	.
COC(=O)C1=C(C)NC(=O)/C1=C\N(C)C	-4.1	25.1µM*	5.7%	-3.3
O=C(N/N=C/c1coc2ccccc2c1=O)c1cc(Br)ccc1O	-1.6	-8.0%	10.7%	-0.8
CC(=O)c1sc(NC(=O)c2cccs2)nc1C	10.1	5.7%	20.4%	23.6
CC(=O)c1sc(NC(=O)COc2ccc(C(C)C)c(C)c2)nc1C	1.6	6.5%	-26.8%	-5.7
C=CCC(CC=C)(CNC(=O)C(=O)Nc1cccc(C(F)(F)F)c1)c1ccccc1	.	-6.9%	-20.8%	.
CNS(=O)(=O)c1cccc(C(=O)OCC(=O)c2c(N)n(C)c(=O)n(C)c2=O)c1	-5.9	1.1%	14.7%	5.7
Cn1cc(C(=O)c2ccc(Cl)cc2)cc1-c1nc2ccccc2n1C	-5.9	-23.2%	15.8µM*	-8.3
Cn1cc(/C=C2\SC(=S)N(NC(=O)c3ccccc3)C2=O)c2ccccc21	-1.0	-1.2%	30.9%	-4.8
O=Cc1cn(CCCOc2ccccc2)c2ccccc12	55.0*	7.2%	-7.3%	50.8*
COc1ccc(C2C(=O)N(C3CCCCC3)CC(=O)N2CCc2ccc(C)cc2)cc1OC (stereo not given)	.	54.3%	-14.1%	.
SMILES	Cycloheximide cs	Sm TGR block	FMDV antiviral	Shiga inhibitor
Cc1ccc(NC2=NCC(Cc3ccc(Br)cc3)S2)cc1 (stereo not given)	6.3	0.0%	-11.8%	26.5
Cc1ccc(OC(=O)C(F)(F)F)c2c1NCCC2	0.7	31.6µM*	13.4%	11.2
Nc1cc(=O)[nH]c(SCc2ccc(Cl)cc2)n1	-1.4	-15.9%	-28.3%	33.0
COc1cccc(CCNC(=O)CCc2nnc(Cc3cc(OC)ccc3OC)o2)c1	27.6*	-12.9%	42.2%	22.8*
O=C(Nc1ncccn1)c1cc([N+](=O)[O-])cc([N+](=O)[O-])c1	1.4	1.6%	-13.9%	-12.2
C=CCCn1c(Cl)c(C#N)sc1=O	-2.0	.	.	-1.8
CCc1ccc2nc(NC(=O)Cn3cnc4ccccc4c3=O)sc2c1	29.2*	.	31.3%	52.7*
Cc1ccccc1NC(=O)c1cc2ccccn2n1	52.2*	-6.4%	17.9%	67.0*
O=C(Nc1ccc2nc[nH]c2c1)c1ccco1	29.7*	0.1%	50.1%	71.1*
COc1cc(CN2CCCC(C(=O)c3ccc(C(C)(C)C)cc3)C2)cc(OC)c1O (stereo not given)	17.8*	?	-13.1%	23.6
CCc1ccc(NC(=O)CSc2nc3nccnc3c(=O)n2CCc2c[nH]c3ccccc23)cc1	.	3.6%	-9.8%	.
